# Measured values as given in PubChem BioAssay (Tox21).
# Results filed as inconclusive are left out. Values without a mark were called inactive. Activity calls are given as the source filed them. Calls follow the shape of the dose curve; as a rule, active = well fitted cell-killing curve with a large enough effect in the repeat runs; inconclusive = weak or mixed curves, or effect the other way; inactive = flat fitted curve, though single readings scatter.
# Experiment: qHTS assay to identify small molecule antagonists of the retinoid acid receptor (RAR) signaling pathway - cell viability counter screen (AID 1159551); also: nearly all actives have a fitted effect of over 35% in size
# Conditions: C3RL4 cells viability, ATP luminescence (CellTiter-Glo), 6 h; series mostly up to 92.4 µM; activity change, negative = cytotoxicity: at the top concentration
# From the text: U.S. Tox21 Program National Center for Advancing Translational Sciences [NCATS] NIH Chemical Genomics Center [NCGC] U.S. Environmental Protection Agency [EPA] National Institutes of Environmental Health Sciences [NIEHS] National Toxicology Program [NTP] U.S. Food and Drug Administration [FDA] Tox21 Assay Overview: All-trans Retinoic acid (atRA) is the potent natural metabolite of retinol and plays an important role in normal embryonic development and maintenance of cellular phenotype in adult animals. atRA is the activating ligand for the retinoic acid receptors (RARs) which form heterodimers with retinoid X receptors (RXRs) on the retinoic acid response element (RARE). Through activation of the RAR/RXRs nuclear receptors, atRA regulates the transcription of a large number of protein-coding genes and regulatory RNAs. Intracellular levels of atRA are controlled by the retinol signaling pathway (RSP) that regulates the biosynthesis and catabolism of atRA to maintain physiological levels. Chemicals that interfere with the RSP can cause abnormal intracellular levels of atRA and therefore are potential developmental toxicants. To assess compounds for the potential adverse effect on embryonic development through interfering with retinol signaling, a cell-based RARE luciferase reporter gene assay was used. C3RL4 cell line (OARSA/CFSAN/FDA, Laurel, MD) was used to screen Tox21 10K compound library for identifying inhibitors of the RSP. Also cytotoxicity was assessed by determining the viability of cells based on the quantitation of ATP.
# Tox21 Assay Protocol Summary: C3RL4 cells were seeded at 1,000/well in 4 uL of assay medium into white solid 1,536-well tissue culture plates (Greiner Bio-One North America Inc. Monroe, NC) using a Multidrop Combi (Thermo Scientific, Waltham, MA) dispenser. After incubation at 37 C and 5% CO2 for an overnight, 23 nL of compounds dissolved in DMSO, positive control or DMSO only were transferred by a Pintool station (Kalypsys, San Diego, CA). One ul of 1 uM (final concentration) of Retinol was added right after the compound addition by using a Flying Reagent Dispenser (FRD) (Aurora Discovery, San Diego, CA). After 6 hr incubation at 37 C and 5% CO2, 5 uL of CellTiter-Glo reagent (Promega Corporation, Madison, WI) was added to each assay plate using an FRD. Luminescence was quantified on a ViewLux plate reader (PerkinElmer, Waltham, MA) after 30 min incubation at room temperature.
# % is scaled to controls: 0 for no effect and ±100 for the full control effect; potency is read from the fitted curve at half-maximal effect.
SMILES,"activity change, negative = cytotoxicity",Potency
CCN(Cc1ccc(Cl)nc1)/C(=C/[N+](=O)[O-])NC,-0.886% [at 42.5 µM],–
COP(=S)(OC)Oc1ccc(S(N)(=O)=O)cc1,1.01% [at 42.5 µM],–
CNC(=O)Oc1c(C(C)(C)C)cc(C)cc1C(C)(C)C,-2.98%,–
CC(COc1ccc(Oc2ccccc2)cc1)Oc1ccccn1 (stereo not given),0.125%,–
Nc1cc2c3c(c1)C(c1ccccc1)=N[C@@H](NC(=O)c1cccnc1)C(=O)N3CC2,3.2%,–
CC(=O)CC(c1ccc(Cl)cc1)c1c(O)c2ccccc2oc1=O (stereo not given),3.52%,–
Clc1ccccc1N1CCNCC1,-0.93% [at 42.5 µM],–
CCC#N,0.974%,–
COC(=O)COc1ccc(Cl)cc1Cl,-0.0913%,–
CC(C)CC#N,-1%,–
O=C1CN2CCOC2(c2ccccc2Cl)c2cc(Cl)ccc2N1 (stereo not given),1.19% [at 42.5 µM],–
COc1cccc(C(=O)NN(C(=O)c2cc(C)cc(C)c2)C(C)(C)C)c1C,-2.13%,–
O=NN1CCN(N=O)CC1,3.16%,–
COc1ncc(F)c2nc(S(=O)(=O)Nc3c(F)cccc3F)nn12,0.674% [at 42.5 µM],–
C=CCC1=C(C)[C@@H](OC(=O)[C@@H]2[C@@H](C=C(C)C)C2(C)C)CC1=O,–,54.5 µM (active)
O=C(N[C@H]1CN2CCC1CC2)c1cc2ccoc2cn1,-0.793%,–
COC(=O)C1=CCCN(C)C1,0.902% [at 42.5 µM],–
CCC/C(=N\OCC)C1=C(O)CC(CC(C)SCC)CC1=O (stereo not given),6.4%,–
N#Cc1c(Cl)cccc1Cl,4.34%,–
CC1COC2(c3ccccc3Cl)c3cc(Cl)ccc3NC(=O)CN12 (stereo not given),3.53% [at 42.5 µM],–

SMILES,"activity change, negative = cytotoxicity",Potency
CC(CCc1ccccc1)NC(C)C(O)c1ccc(O)cc1 (stereo not given),-1.75% [at 42.5 µM],–
CC1(C)C(=O)NC(=O)NC1=O,2.65%,–
O=C1OC(c2ccc(O)c(S(=O)(=O)O)c2)(c2ccc(O)c(S(=O)(=O)O)c2)c2c(Br)c(Br)c(Br)c(Br)c21,-0.164% [at 42.5 µM],–
COC(=O)C(c1ccccc1)C1CCCCN1 (stereo not given),-0.74%,–
CCCCOC(=O)c1ccccc1N,-5.86%,–
CCS(=O)(=O)CCSP(=O)(OC)OC,1.12%,–
CC1CCC(=O)O1 (stereo not given),1.94%,–
CC1=C(C(=O)O)N2C(=O)[C@@H](N)[C@H]2SC1,-0.0172% [at 19 µM],–
CNCC(=O)c1ccc(O)c(O)c1,-0.296% [at 42.5 µM],–
Cc1ncsc1CCCl,2.65% [at 42.5 µM],–
CNC(=O)Oc1cccc(C(C)C)c1,1.97%,–
c1coc(-c2nc3ccccc3[nH]2)c1,-3.53%,–
ClC(Cl)C(Cl)Cl,6.02%,–
CS(=O)(=O)c1cc(C(F)(F)F)ccc1C(=O)c1cnoc1C1CC1,-0.412%,–
CCOP(=O)(OCC)OP(=O)(OCC)OCC,0.215%,–
CCOC(=O)C1(c2ccccc2)CCN(CCc2ccc(N)cc2)CC1,-2.77% [at 42.5 µM],–
CC(C(O)c1ccccc1)N(C)C/C=C/c1ccccc1 (stereo not given),-2.48% [at 42.5 µM],–
C[C@@H]1CN(C2CCC(C#N)(c3ccc(F)cc3)CC2)CC[C@]1(C(=O)O)c1ccccc1 (stereo not given in full),-0.809% [at 42.5 µM],–
N#CC(Cl)(Cl)Cl,-1.03%,–
c1cc[c]([Hg][c]2ccccc2)cc1,0.232%,–
